The values that follow come from ChEMBL document CHEMBL1157539, “Thousands of chemical starting points for antimalarial lead identification” (Nature, 2010).

Format in all cases: functional
For test [1], the system named is Plasmodium falciparum. As to the kind of experiment: GSK_TCMDC: Inhibition of Plasmodium falciparum 3D7 in whole red blood cells, using parasite LDH activity as an index of growth. Test compounds present at 2uM.
Test [2] concerns Plasmodium falciparum. As to the kind of experiment: GSK_TCMDC: Inhibition of Plasmodium falciparum Dd2 in whole red blood cells, using parasite LDH activity as an index of growth. Test compounds present at 2uM.
In the next test the test system is HepG2. As to the kind of experiment: GSK_TCMDC: Percent inhibition of human HepG2 cell line. Test compounds present at 10uM.

Usually Inhibition stands for the share of the control response that was lost under treatment. A high value points to a response far below the control. `N#Cc1ccc(N/C(=N\c2ccc(-c3ccccc3)cc2)NCc2cccnc2)c(O)c1`: the Inhibition in the test with Plasmodium falciparum [1] turned out to be 100%; in the test on Plasmodium falciparum [2], 46%; in the test on HepG2, 2%.

For `COCCNCc1ccc(-c2cccc(CN(C(=O)NCCc3ccccc3)C3CCN(Cc4ccccc4)CC3)c2)cc1.O=C(O)C(F)(F)F`, the Inhibition in the test on Plasmodium falciparum [1] is reported as 88%; in the test on Plasmodium falciparum [2] it was 90%; with HepG2 it was 25%.

Turning to `CN(CCc1ccccc1)c1ncc(-c2cccc(CNCCC3CCCN3C)c2)cn1` (stereo not drawn), the Inhibition came out at 92% in the test with Plasmodium falciparum [1], 98% in the test on Plasmodium falciparum [2] and 99% with HepG2.

For the compound `CO/C(=C\C=C\c1cc2cc(Cl)ccc2[nH]1)C(=O)NCCCN1CCN(c2cc(Cl)ccc2OC)CC1`, the Inhibition with Plasmodium falciparum [1] is 97%; with Plasmodium falciparum [2], 21%; with HepG2, 41%.

For the compound `O=C(Nc1ccc2ccccc2c1)N(CCCn1ccnc1)Cc1csc(-c2ccc(CNCc3ccccc3)cc2)n1.O=C(O)C(F)(F)F`, the Inhibition is 99% with Plasmodium falciparum [1], 53% in the test with Plasmodium falciparum [2] and 10% in the test on HepG2.

For the compound `N#Cc1ccc(-c2ccc(OCC(O)CN3CCCN(C(=O)C(c4ccc5c(c4)OCO5)N4CCN(C/C=C/c5ccccc5)CC4)CC3)cc2)cc1` (stereo not drawn), the Inhibition in the test on Plasmodium falciparum [1] is given as 99%; in the test on Plasmodium falciparum [2], 77%; with HepG2, 25%.

As to `COc1ccc(NC(=O)Nc2cccc(-c3cccc(-c4nc5cccc(C)c5[nH]4)c3)c2)cc1`, the results for the Inhibition with Plasmodium falciparum [1], in the test on Plasmodium falciparum [2] and with HepG2 were 100%, 43% and 0%, respectively.

`Clc1ccc2nnc(-c3c(Cl)cccc3Cl)n2n1`: the figures for the Inhibition with Plasmodium falciparum [1], in the test with Plasmodium falciparum [2] and in the test on HepG2 were 96%, 60% and 29%, respectively.

As for `COc1cccc2c(Nc3ccccc3C)nc(Nc3ccccc3C)nc12`, the results for the Inhibition with Plasmodium falciparum [1], with Plasmodium falciparum [2] and in the test with HepG2 were 95%, 36% and 9%, respectively.

Turning to `CC(=O)Nc1ncc(C(=O)Nc2cccc(-c3cccc(-c4nc5cc(F)ccc5[nH]4)c3)c2)s1`, the Inhibition in the test with Plasmodium falciparum [1] is given as 100%; in the test on Plasmodium falciparum [2], 93%; in the test with HepG2, 27%.

Take `O=C(Nc1cccc(CN2CCCN(Cc3ccsc3)CC2)c1)c1cc2ccccc2s1.O=C(O)C(F)(F)F`: the Inhibition was 96% with Plasmodium falciparum [1], 29% with Plasmodium falciparum [2] and 25% in the test on HepG2.

Regarding `Cn1ccnc1CNC(=O)c1ccc(-c2ccc(-c3nc4cc(C(F)(F)F)ccc4[nH]3)s2)cc1`, the Inhibition in the test with Plasmodium falciparum [1] worked out at 100%; with Plasmodium falciparum [2] it was 43%; in the test on HepG2, 40%.

Consider `COc1ccc(Cn2c(Nc3cccc(C(F)(F)F)c3)nc3cc(C(=O)NCCCN(C)C)ccc32)cc1Cl`, for which the values for the Inhibition with Plasmodium falciparum [1], with Plasmodium falciparum [2] and in the test with HepG2 were 90%, 3% and 15%, respectively.

As for `COc1cccc(NC(=O)Nc2c(-c3cccc(C(F)(F)F)c3)c(C(F)(F)F)nn2C)c1`, the Inhibition with Plasmodium falciparum [1] was found to be 93%; with Plasmodium falciparum [2] it was 30%; in the test on HepG2, 2%.

Consider `CCOC(=O)c1ccc(NC(=O)Nc2cccc(-c3ccc(-c4nc5cc(C(F)(F)F)ccc5[nH]4)cc3)c2)cc1`, for which the Inhibition with Plasmodium falciparum [1] was found to be 100%; in the test with Plasmodium falciparum [2] it was 99%; in the test with HepG2 it was 62%.

`CC(C)C[C@H](NC(=O)[C@H](Cc1ccccc1)NC(=O)CCN1C(=O)COc2ccc(C(=O)O)cc21)C(=O)NC(CC1CCCCC1)C(O)CC(=O)NCCCn1ccnc1.Cl.O` (stereo partly drawn): the Inhibition in the test with Plasmodium falciparum [1] is reported as 99%; in the test with Plasmodium falciparum [2], 0%; in the test with HepG2, 0%.

Regarding `COc1ccc2nccc([C@@H](O)CN3CCC(NCc4nc5ccc(F)cc5[nH]4)CC3)c2c1.O=C(O)C(=O)O`, the results for the Inhibition with Plasmodium falciparum [1], in the test on Plasmodium falciparum [2] and in the test on HepG2 were 100%, 4% and 20%, respectively.

With `NC(=O)c1ccc(C(=O)Nc2cccc(-c3ccc(-c4nc5cc(C(F)(F)F)ccc5[nH]4)cc3)c2)cc1`, the Inhibition in the test with Plasmodium falciparum [1] came out at 100%; in the test with Plasmodium falciparum [2], 31%; in the test with HepG2, 35%.

`Br.CC=CCON1C(=N)NC(=N)NC1(C)C`: the Inhibition is reported as 94% in the test on Plasmodium falciparum [1], 1% with Plasmodium falciparum [2] and 57% with HepG2.

Consider `Cl.N#Cc1cccc(/C=C/C(=O)NC2CCC(CCN3CCc4ccc(-c5cnccn5)cc4CC3)CC2)c1` (stereo not drawn), for which the Inhibition with Plasmodium falciparum [1] is 93%; in the test with Plasmodium falciparum [2], 47%; in the test with HepG2, 22%.

Turning to `CCOc1ccc(C(=O)Nc2cc(Br)c3c(c2)CNCC3)cc1Br.Cl`, the figures for the Inhibition with Plasmodium falciparum [1], with Plasmodium falciparum [2] and in the test with HepG2 were 96%, 21% and 18%, respectively.

Consider `CCN(CC)CCN(Cc1ccc(-c2ccc(C(F)(F)F)cc2)cc1)C(=O)Cn1c(SCc2ccc(F)cc2)nc(=O)c2sccc21.O=C(O)C(O)C(O)C(=O)O`, for which the Inhibition with Plasmodium falciparum [1] is recorded as 100%; with Plasmodium falciparum [2], 65%; with HepG2, 51%.

`CCNc1cc(C(=O)N[C@@H](Cc2ccccc2)[C@H](O)CNC(C)(C)CC(C)(C)C)c(F)c(N2CCCCS2(=O)=O)c1`: the results for the Inhibition in the test with Plasmodium falciparum [1], in the test with Plasmodium falciparum [2] and in the test on HepG2 were 94%, 63% and 8%, respectively.

On to `COc1ccc(CN2C(=S)N(Cc3ccccc3)C(=O)C2CC(=O)Nc2ccccc2)cc1OC` (stereo not drawn), for which the Inhibition was 96% with Plasmodium falciparum [1], 73% with Plasmodium falciparum [2] and 6% in the test on HepG2.

As for `Cc1nc(-c2cccc(Nc3ccnc4cc(-c5nccs5)ccc34)c2)no1.Cl`, the results for the Inhibition in the test with Plasmodium falciparum [1], in the test with Plasmodium falciparum [2] and with HepG2 were 99%, 90% and 37%, respectively.

As for `CC(=O)Nc1ccc(OCCCCN(Cc2ccccc2C(F)(F)F)c2ccc(C(F)(F)F)c(C#N)c2)c(Cl)c1`, the Inhibition with Plasmodium falciparum [1] turned out to be 96%; in the test on Plasmodium falciparum [2], 96%; in the test with HepG2 it was 14%.
